KDM5B inh: KDM5B demethylase inhibition | Q9UGL1 | KDM5B demethylase, FDH-coupled NADH fluorescence (FDH is formaldehyde dehydrogenase) | Potency, µM (highest dose often 57.7 µM), hits mostly inhibitors | actives 2.6% (n = 220,000); active = well fitted inhibition curve with a large enough effect; note: 0% is about no effect; nearly all actives have a fitted effect of over 70% in size
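Inhibition is measured as reduced NADH fluorescence generation from FDH coupling to formaldehyde release. Truncated KDM5BΔAP at 200 nM final acts on H3K4me3 peptide (12.5 µM in substrate mix) in pH 7.5 HEPES buffer with Tween-20, 30 min, room temperature.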
An asterisk follows results filed as active; i = inactive. The entries come from a sample that favours hits as a whole. Potency is the fitted concentration of half-maximal effect.

SMILES | KDM5B inh
COc1cc2c(cc1Oc1cccc(N(C)C)c1)NC(=O)C21CCN(c2ncc(F)cn2)CC1 | 32µM*
COc1cc2c(cc1OC1CCCC1)NC(=O)C21CCN(c2ncc(C(C)C)cn2)CC1 | 35µM*
CCCS(=O)(=O)NC[C@H]1C[C@@H]2CCN1C[C@@H]2c1cc(-c2ccc(F)cc2)nn1C | i
COCC(=O)NC[C@H]1C[C@@H]2CCN1C[C@@H]2CN1CCc2ccccc2C1 | i
CCCNC(=O)NC(=O)COC(=O)c1cn(C)c2ccccc12 | i
COc1ccc(NC(=O)N2C[C@@H]3C[C@H](C2)c2c(NC(=O)CSC)ccc(=O)n2C3)cc1 | i
COc1cc2c(cc1OCc1ccccc1)NC(=O)C21CCN(Cc2nccn2C)CC1 | i
COc1ccc(S(=O)(=O)NC[C@H]2C[C@@H]3CCN2C[C@@H]3CN2CCc3ccccc32)cc1 | i
C=C[C@H]1CN2CC[C@H]1C[C@@H]2CNS(=O)(=O)c1ccc2ccccc2c1 | i
COc1cc2c(cc1Oc1cccc(N(C)C)c1)NC(=O)C21CCN(CC2CC2)CC1 | i
CCCS(=O)(=O)Nc1ccc(=O)n2c1[C@@H]1C[C@@H](CN(C(=O)c3ccc(F)cc3)C1)C2 | i
COc1cc2c(cc1Oc1cccc(N(C)C)c1)NC(=O)C21CCN(Cc2cccc(O)c2)CC1 | i
COc1cc2c(cc1OCc1ccccc1)NC(=O)C21CCN(c2cnccn2)CC1 | 32µM*
CN1CCN(C(=O)Cc2c[nH]c3ncc(-c4ccc(Cl)cc4)cc23)CC1 | 32µM*
Cn1cc(C(=O)OCC(=O)Nc2c(F)cccc2F)c2ccccc21 | i
COc1cc2c(cc1OCc1ccncc1)NC(=O)C21CCN(Cc2ccccc2O)CC1 | i
COC1C(=O)N(c2cccc(F)c2)C12CCNCC2 (configuration not stated) | i
COc1ccc(CN(Cc2ccc(OC)cc2)C[C@H]2C[C@@H]3CCN2C[C@@H]3c2cc(C3CCCC3)nn2C)cc1 | i
Cc1ccccc1C(=O)N1CCC2(CC1)c1nccn1-c1ccccc1CN2CC(C)C | i
COc1ccccc1NC(=O)N1C[C@@H]2C[C@H](C1)c1c(-c3cccs3)ccc(=O)n1C2 | i
CC[C@H]1CN2CC[C@H]1C[C@@H]2COC(=O)Nc1ccc(C(C)(C)C)cc1 | 28µM*
CCc1cnc(N2CCC3(CC2)C(=O)Nc2cc(Oc4ccccc4)c(OC)cc23)nc1 | 32µM*
O=C(NCc1cccnc1)c1cn(Cc2ccccc2)c2ccccc12 | i
COc1ccc(-c2cc([C@H]3CN4CC[C@H]3C[C@@H]4CNC(=O)C(C)(C)C)n(C)n2)cc1OC | i
COC(=O)c1sccc1NC(=O)N1[C@H]2CC[C@@H]1c1cncnc1C2 | i
SMILES | KDM5B inh
O=S(=O)(NC[C@H]1C[C@@H]2CCN1C[C@@H]2CN1CCN(c2ccccn2)CC1)c1cccs1 | i
O=C(Nc1ccccc1)N1C[C@@H]2C[C@H](C1)c1c(-c3ccccc3F)ccc(=O)n1C2 | i
O=C(COc1ccc2c(-c3ccccc3)cc(=O)oc2c1)N1CCN(CCO)CC1 | i
O=C(CCc1nc2ccccc2s1)N1[C@H]2CC[C@@H]1c1cnc(-c3ccccc3)nc1C2 | i
COc1cc(NC(=O)OC[C@H]2C[C@@H]3CCN2C[C@@H]3c2cc(-c3ccc(N(C)C)cc3)nc(C)n2)cc(OC)c1 | i
O=C1NCc2ccccc2CC12CCCN(Cc1ccccn1)C2 (configuration not stated) | i
O=C(c1ccoc1)N1[C@H]2CC[C@@H]1c1cnc(-c3ccccc3)nc1C2 | i
O=C(O)C1=NOC2CN(CC3CCNC3)CC12 (configuration not stated) | 141µM*
CNC(=O)NC(=O)CN1CCN(C(=O)Cc2cccc(OC)c2)CC1 | i
COc1cc2c(cc1OCc1ccccc1)N([S+](=O)([O-])c1cccnc1)CC21CCN(C)CC1 | i
COc1cc2c(cc1Oc1ccccc1)NC(=O)C21CCN(CC2CC2)CC1 | i
CC(C)NC(=O)[C@H]1CN2CCC1C[C@@H]2Cn1cc(CN(C)Cc2ccccc2)nn1 (some centres not stated) | i
COc1cc2c(cc1OCc1ccncc1)NC(=O)C21CCN(c2ccccn2)CC1 | 28µM*
COc1cc2c(cc1OCc1cccnc1)N(C(=O)Cc1cccc(Cl)c1)CC21CCN(CC(=O)O)CC1 | i
COc1cc2c(cc1OCC1CC1)NC(=O)C21CCN(C(=O)c2ccccc2)CC1 | i
Cc1cnc(N2CC3CCC(C2)N3CC(F)(F)F)c([N+](=O)[O-])c1 | i
Cc1ccccc1-c1cnc2[nH]cc(CC(=O)N3CCN(C)CC3)c2c1 | 32µM*
Cc1c(C(=O)Cn2cnc3ccccc32)c2ccccc2n1C | i
C=C[C@H]1CN2CC[C@H]1C[C@@H]2CNS(=O)(=O)c1cccc(C#N)c1 | i
CN1CCN(C(=O)COc2ccc3c(=O)c(-c4ccccc4)coc3c2)CC1 | i
O=C(Nc1cccc(C(F)(F)F)c1)OC[C@H]1C[C@@H]2CCN1C[C@@H]2c1cc(C2CCCC2)nc(-c2ccncc2)n1 | i
COCCN1CCN(C(=O)C2C(C)(C)C2(C)C)[C@H]2CS(=O)(=O)C[C@H]21 | i
CN1C(=O)C2(CCN(Cc3cccnc3)C2)c2ccccc21 (configuration not stated) | i
Cn1cc(-c2cnc3[nH]cc(CC(=O)N4CCN(Cc5ccccc5)CC4)c3c2)cn1 | 28µM*
C=C(C)C(=O)OC[N+](C)(C)CCOC(=O)C(O)(c1ccccc1)C1CCCC1 (configuration not stated) | i
SMILES | KDM5B inh
c1cnc2c(c1)NC1(CCCNC1)C(=NC1CCCC1)N2 (configuration not stated) | 25µM*
N#CC1(c2ccccc2)CCN(C(=O)c2ccc3nccn3c2)CC1 | i
CC(=O)C1=C(C)OC(N)=C(C(=O)OCc2ccccc2)C12C(=O)Nc1ccccc12 (configuration not stated) | i
Cc1nccc(N2CCN(C)C3(CCC(=O)N(C)CC3)C2)n1 (configuration not stated) | i
COc1ccc(C(C#N)C(C)=O)cc1 (configuration not stated) | i
COc1cc2c(cc1OCc1ccccc1)NC(=O)C21CCN(c2nc(C)cnc2C)CC1 | 28µM*
COc1cccc(CCNCc2ccc(Br)cc2)c1 | i
Cc1cc(C)cc(N2C(=O)NC(=O)C3(Cc4cc(C)ccc4N(C)C3)C2=O)c1 (configuration not stated) | i
COc1ccc(-c2cc3c(cn2)CN(C)CCN3)cc1OC | 35µM*
O=C(c1cn(Cc2ccccc2)c2ccccc12)N1CCC(C(=O)N2CCCCC2)CC1 | i
O=C(c1ccccc1)N1C[C@@H]2C[C@H](C1)c1ccc(-c3ccc(Cl)cc3)c(=O)n1C2 | i
COc1ccc(OC)c(S(=O)(=O)NC[C@H]2C[C@@H]3CCN2C[C@@H]3c2cc(-c3ccccc3OC)nn2C)c1 | i
CCn1cc(C(=O)Cn2cnc3ccccc32)c2ccccc21 | i
COc1ccc([C@H]2C[C@@H](O)[C@@H](O)[C@@H]2NCC(C)C)cc1 | i
CCCn1c(C)cnc1CCNC(=O)c1nn(C)c2ccccc12 | 25µM*
COc1cc2c(cc1OC1CCCC1)NC(=O)C21CCN(Cc2cccnc2)CC1 | i
CC[C@H]1CN2CC[C@H]1C[C@@H]2CNC(=O)c1ccc(-c2ccccc2)cc1 | i
